In the library only some 0.86% were active in any assay of this set; here they are far more common.
RECQ1 inh-1: blocks DNA unwinding by human RECQ1 | P46063 | RECQ1 DNA unwinding, red fluorescence kinetic read | Potency, µM (series often up to 57.3 µM), without a hit: at the top dose activity, negative = inhibition, actives largely listed as inhibitors | 240,000 tested, 0.54% active;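 note: plate controls were vehicle for no effect and no enzyme for full effect; nearly all actives have a fitted effect of over 30% in size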
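50 nM RECQ1T1 preincubated 15 min with compound in Tris pH 8.0 buffer with MgCl2, DTT, Tween-20 and 2.5 ug/ml poly(dI-dC); started with 200 nM TAMRA/BHQ-2 forked duplex and 2 mM ATP. Unwinding read as fluorescence (525/598 nm), two reads 2 h apart.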
APEX1 inh: APE1 (human) endonuclease inhibition. 350,000 tested, 0.35% active. AID 2517. recombinant APE1, TAMRA/BHQ-2 abasic DNA cleavage fluorescence. Potency, µM (top dose mostly 65.8 µM), for the others: at the top dose activity change, negative = inhibition, usual class: inhibitors;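 note: plate controls were vehicle for no effect and reference inhibitor for full effect; nearly all actives have a fitted effect of over 55% in size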
Target sequence (P27695 whole entry, looked up): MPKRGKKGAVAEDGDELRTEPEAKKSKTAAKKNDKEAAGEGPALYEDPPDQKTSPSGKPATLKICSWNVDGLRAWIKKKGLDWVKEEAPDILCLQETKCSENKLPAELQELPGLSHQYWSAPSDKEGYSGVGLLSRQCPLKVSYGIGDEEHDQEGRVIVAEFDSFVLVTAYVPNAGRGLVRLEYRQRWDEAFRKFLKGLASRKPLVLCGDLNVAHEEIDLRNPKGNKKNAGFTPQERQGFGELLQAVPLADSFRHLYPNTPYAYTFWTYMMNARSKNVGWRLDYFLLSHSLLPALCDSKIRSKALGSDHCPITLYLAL
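Step 1: APE1 (0.75 nM) with compound, 15 min RT. Step 2: add 50 nM fluorophore/quencher THF duplex. Step 3: three fluorescence reads 60 s apart (525/598 nm); read 3 minus read 1 = reaction progress.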
Tb PGK inh: T. brucei PGK inhibition | Potency, µM (highest dose often 57.5 µM), without a hit: at the highest dose activity change, negative = inhibition, most hits filed as inhibitors | P07378 | 380,000 tested, 0.043% active | AID 602233 | PGK/GAPDH coupled, Kinase-Glo luminescence, 60 min; note: % is set by controls: 0 for no effect and ±100 for the full control effect; nearly all actives have a fitted effect of over 60% in size
Target sequence (P07378 whole entry, looked up): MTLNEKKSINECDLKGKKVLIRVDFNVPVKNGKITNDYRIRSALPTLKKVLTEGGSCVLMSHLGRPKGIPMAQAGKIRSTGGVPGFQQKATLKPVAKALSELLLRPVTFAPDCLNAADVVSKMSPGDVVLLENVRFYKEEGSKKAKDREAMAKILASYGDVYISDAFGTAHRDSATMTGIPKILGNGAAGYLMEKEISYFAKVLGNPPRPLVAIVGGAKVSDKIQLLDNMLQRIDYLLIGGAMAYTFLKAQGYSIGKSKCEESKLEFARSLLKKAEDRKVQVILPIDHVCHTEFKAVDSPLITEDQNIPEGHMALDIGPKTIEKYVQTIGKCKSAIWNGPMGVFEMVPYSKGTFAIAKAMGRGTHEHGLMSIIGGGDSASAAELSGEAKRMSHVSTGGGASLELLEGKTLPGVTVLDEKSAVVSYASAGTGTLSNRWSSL
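Recombinant glycosomal PGK reaction used 1,3-bisphosphoglycerate generated in-well by GAPDH (100nM final) in 100mM TEA pH 7.6, 5mM MgCl2, 0.01% Tween-20. After 60 minutes at room temperature, ATP was read by Kinase-Glo Plus luminescence end-point.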
FEN1 inh-1: blocks human flap endonuclease 1; P39748; Recombinant FEN1 flap cleavage, fluorescence, 15 min; Potency, µM (titrated, usually from 114 µM), for inactives: at the highest dose activity change, negative = inhibition, hits mostly inhibitors; 390,000 tested, 0.35% active; note: % is set by controls: 0 for no effect and ±100 for the full control effect; nearly all actives have a fitted effect of over 65% in size
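FEN1 at 10 nM, compound pretreatment for 15 min (room temperature), 50 nM final substrate to initiate; endpoint reads at 0 and 15 min; DMSO-only plates used as vehicle background.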
GLS inhibitor: blocks human kidney-isoform glutaminase activity | O94925 | GLS enzymatic activity, qHTS titration | Potency, µM (titrated, usually from 45.5 µM), without a hit: at the highest dose activity change, negative = inhibition, hits mostly inhibitors | 410,000 tested, 0.21% active | AID 624170; note: % is set by controls: 0 for no effect and ±100 for the full control effect
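Glutamate formation by hKGA was monitored fluorometrically using coupled glutamate oxidase, HRP and Amplex Red. Substrate was added as 1 mM L-glutamine solution; incubation was 30 min at RT after an initial read.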
BLM inh: Bloom syndrome helicase (human) inhibition; P54132; recombinant BLM DNA unwinding, fluorescence dequenching; Potency, µM (titrated, usually from 56.1 µM), for inactives: at the top dose activity change, negative = inhibition, most hits filed as inhibitors; 350,000 tested, 0.2% active;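 note: plate controls were vehicle for no effect and no enzyme for full effect; nearly all actives have a fitted effect of over 35% in size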
RECQ1 conf: confirmation of human RECQ1 helicase inhibitors | shares compounds with RECQ1 inh-1 | RECQ1 helicase DNA unwinding, fluorescence | Potency, µM (doses to about 229 µM), without a hit: at the top dose activity change, negative = inhibition, usual class: inhibitors | 610 tested, 28% active; note: % is set by controls: 0 for no effect and ±100 for the full control effect; nearly all actives have a fitted effect of over 45% in size
RECQ1 ADP FP: ADP displacement flagged in RECQ1 inhibitor counter-screen; shares compounds with RECQ1 inh-1; ADP fluorescence polarization displacement counterscreen; Potency, µM (titrated, usually from 228 µM), inactives show top-dose activity change, negative = inhibition, most hits filed as inhibitors; 530 tested, 27% active; note: % is set by controls: 0 for no effect and ±100 for the full control effect; nearly all actives have a fitted effect of over 45% in size
RECQ1 inh-2: RECQ1 helicase inhibition confirmed, round 2; shares compounds with RECQ1 inh-1; recombinant RECQ1 DNA unwinding, red fluorescence; Potency, µM (highest dose often 119 µM), inactives show top-dose activity, negative = inhibition, actives largely listed as inhibitors; 1,100 tested, 15% active; AID 504841; note: % is set by controls: 0 for no effect and ±100 for the full control effect; nearly all actives have a fitted effect of over 50% in size
FEN1 inh-2: FEN1 inhibition, cherry-pick retest | FEN1 flap cleavage, TAMRA/BHQ2 fluorogenic DNA substrate | Potency, µM, usual class: inhibitors | 880 tested, 79% active | shares compounds with FEN1 inh-1 | AID 720498; note: nearly all actives have a fitted effect of over 60% in size
An asterisk follows results filed as active; [ ] = remark or other dose. Calls come from the whole dose curve; as a rule, active = well fitted curve in the direction sought with a large enough effect; inconclusive = small, poorly fitted or top-dose-only effect, or another doubt; inactive = no such curve, though single readings can be large; an effect the other way counts as inactive or inconclusive. Potency is the fitted concentration of half-maximal effect.

Screening O=C(COc1ccc2c(c1)CCC2)N1CCN(c2cccc(C(F)(F)F)c2)CC1 returned RECQ1 inh-1 35.5µM*, APEX1 inh inconclusive, Tb PGK inh -3.8%, FEN1 inh-1 -19.1%, GLS inhibitor -3.7%, BLM inh -5.5% and RECQ1 inh-2 -14.2%.
Cc1n[nH]c(C)c1N1C(=O)c2cccc3c(N4CCCCCC4)ccc(c23)C1=O was read as RECQ1 inh-1 28.2µM*, APEX1 inh -2.4%, Tb PGK inh inactive, FEN1 inh-1 -23.1%, GLS inhibitor 14.5%, BLM inh -3.7% and RECQ1 inh-2 79.4µM*.
`Cc1ccc(C)c(-c2nc3ccc(N)cc3[nH]2)c1` gave RECQ1 inh-1 inconclusive, APEX1 inh -0.4%, Tb PGK inh 8.6%, FEN1 inh-1 -5.8%, GLS inhibitor 0.8%, BLM inh -6.3%, RECQ1 conf 15.7%[114 µM] and RECQ1 ADP FP inconclusive.
For Cc1ccc(-n2cccc2/C=C2/NC(=O)N(CC(=O)Nc3cccc(C)c3)C2=O)cc1 the results were RECQ1 inh-1 1.2%, APEX1 inh -3.8%, Tb PGK inh -1.2%, FEN1 inh-1 -6.4%, GLS inhibitor 2.4% and BLM inh -2.9%.
`Cc1ccc2c(c1)c1nnc(SCC(=O)N3CCCc4ccccc43)nc1n2CC(=O)O` gave RECQ1 inh-1 8.5%, APEX1 inh 2.3%, Tb PGK inh -9.3%, FEN1 inh-1 -2.6%, GLS inhibitor -1.6%, BLM inh -7.8%, RECQ1 conf 16.0% and RECQ1 ADP FP inconclusive.
`Cc1nc2cc(-c3ccc(Br)cc3)[nH]n2c(=O)c1Cl` gave APEX1 inh -23.1%, Tb PGK inh -9.5%, FEN1 inh-1 -12.7%, GLS inhibitor 7.4% and BLM inh -6.4%.
For COC(=O)c1cc2ccsc2n1Cc1nc(-c2ccc(OC)cc2)oc1C the results were RECQ1 inh-1 31.6µM*, APEX1 inh -1.6%, Tb PGK inh inactive, FEN1 inh-1 -1.8%, GLS inhibitor 2.0%, BLM inh -3.8% and RECQ1 inh-2 -22.7%.
`Cc1c(Cl)cnc(NC(=O)COC(=O)c2ccc([N+](=O)[O-])s2)c1Cl` gave RECQ1 inh-1 28.2µM*, APEX1 inh inconclusive, Tb PGK inh -8.3%, FEN1 inh-1 inconclusive, GLS inhibitor -4.3%, BLM inh -27.3%, RECQ1 inh-2 10µM* and FEN1 inh-2 8.49*.
For COc1ccc(Nc2nc(N3CCOCC3)nc(N3CCOCC3)n2)cc1 the results were APEX1 inh 36.3%, Tb PGK inh inactive, FEN1 inh-1 -2.2%, GLS inhibitor -1.1% and BLM inh -1.0%.
c1cc2c3c(c1)CCCN3CCC2 was read as FEN1 inh-1 11.1%.
`Cn1c(SCC(=O)Nc2nccs2)nnc1-c1ccc(S(=O)(=O)N2CCCC2)cc1` gave RECQ1 inh-1 inactive, APEX1 inh 0.5%, Tb PGK inh -5.3%, FEN1 inh-1 4.3%, GLS inhibitor 8.4% and BLM inh -0.8%.
For COc1ccc(NS(=O)(=O)c2cccc(NC(=O)c3ccc(S(=O)(=O)N4CCCCCC4)cc3)c2)cc1 the results were RECQ1 inh-1 -14.3%, APEX1 inh -4.1%, Tb PGK inh -4.2%, FEN1 inh-1 -11.2%, GLS inhibitor 7.8%, BLM inh -3.4%, RECQ1 conf -2.5% and RECQ1 ADP FP 4.3%.
For COc1ccccc1-n1cnnc1SCC(=O)c1cc(C)n(Cc2cccs2)c1C the results were RECQ1 inh-1 inconclusive, APEX1 inh inconclusive, Tb PGK inh -3.7%, FEN1 inh-1 6.7%, GLS inhibitor -8.6%, BLM inh -3.7% and RECQ1 inh-2 -10.8%.
Screening c1csc(CNc2ncnc3ccc(-c4ccc5c(c4)OCO5)cc23)c1 returned RECQ1 inh-1 inconclusive, APEX1 inh -6.1%, Tb PGK inh -6.6%, FEN1 inh-1 inconclusive, GLS inhibitor 2.8% and BLM inh -6.3%.
Screening CCN1C(=O)[C@H]2[C@@H]3[C@H](O)[C@H](O)CC(=O)[C@H]3CC[C@H]2C1=O returned RECQ1 inh-1 21.0%[11.5 µM], APEX1 inh -5.4%[12.4 µM] and BLM inh 0.1%[12.4 µM].
`Cc1ccc(C)c(-n2c(SCC(=O)NC(C(=O)O)C(C)C)nnc2-c2cccc(Cl)c2)c1` (stereo unspecified) gave RECQ1 inh-1 -0.2%, APEX1 inh -2.4%, Tb PGK inh -5.4%, FEN1 inh-1 5.7%, GLS inhibitor -14.5%, BLM inh -0.6%, RECQ1 conf 12.9% and RECQ1 ADP FP 10.2%.
Screening Brc1ccc2c(ccc[n+]2CCc2ccccc2)c1 returned FEN1 inh-1 15.6%.
Screening O=S(=O)(Nc1nc(-c2sccc2Cl)cs1)c1cc(Cl)ccc1Cl returned RECQ1 inh-1 inconclusive, APEX1 inh -0.9%, Tb PGK inh -19.0%, FEN1 inh-1 -32.8%, GLS inhibitor 28.9%, BLM inh -14.4% and RECQ1 inh-2 inconclusive.
`O=C(CSc1nc2ccccc2c(=O)[nH]1)c1ccc(O)cc1O` gave RECQ1 inh-1 -17.7%, APEX1 inh -1.6%, Tb PGK inh -5.9%, FEN1 inh-1 12.1%, GLS inhibitor 15.8% and BLM inh 3.1%.

Screens as filed in PubChem BioAssay.
